Reference: the supplement of paper PMC10849652
About 7,900 targets were measured; listed, in parts, are those with a hit and a random draw of the rest. About 0.6% of all pairs of compound and target were hits. A number with no mark means an inactive call.

What was measured:
Experiment in all cases: log2 fold change, soluble protein after heating vs DMSO (PISA); higher = thermal stabilisation; K562 cells, 10 uM, 30 min; active = over 0.2 and 3.5 SD of the protein, either way, in both replicates (recomputed)
saracatinib = compound: CN1CCN(CCOc2cc(OC3CCOCC3)c3c(Nc4c(Cl)ccc5c4OCO5)ncnc3c2)CC1 [saracatinib]
Outline: (§1)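 Soluble protein was defined as the supernatant after 21,000xg for 90 min. It came from K562 cells at 2×10^6 cells/mL given 10 μM compound for 30 min, heated in aliquots for 3 min across 48°C-58°C, pooled, and extracted in PBS with 0.5% NP-40 at 4°C, and was quantified by TMTpro 16plex LC-MS/MS with equalised channel sums. Thermal stability against control samples, from duplicates, is reported as log2 fold change.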

sotrastaurin = compound: CN1CCN(c2nc(C3=C(c4c[nH]c5ccccc45)C(=O)NC3=O)c3ccccc3n2)CC1 [sotrastaurin]
Outline: as §1

Tubastatin A = compound: CN1CCc2c(c3ccccc3n2Cc2ccc(C(=O)NO)cc2)C1 [Tubastatin A]
Outline: as §1

[1] = compound: CNC(=O)C1=CC=CC=C1NC2=NC(=NC=C2Cl)NC3=C(C=C(C=C3)N4CCOCC4)OC
Outline: as §1

defactinib = compound: CNC(=O)c1ccc(Nc2ncc(C(F)(F)F)c(NCc3nccnc3N(C)S(C)(=O)=O)n2)cc1 [defactinib]
Outline: as §1

rucaparib = compound: CNCc1ccc(-c2[nH]c3cc(F)cc4c3c2CCNC4=O)cc1 [rucaparib]
Outline: as §1

[2] = compound: CNc1nc(-c2ccc3c(N)n[nH]c3c2)cc(N2C[C@@H](C(=O)NC3CCCCC3)CC[C@H]2C)n1
Outline: as §1

encorafenib = compound: COC(=O)N[C@@H](C)CNc1nccc(-c2cn(C(C)C)nc2-c2cc(Cl)cc(NS(C)(=O)=O)c2F)n1 [encorafenib]
Outline: as §1

[3] = compound: COC(=O)[C@H](CCSC)NC(=O)C1=C(C=C(C=C1)NC[C@H](CS)N)C2=CC=CC=C2
Outline: as §1

alvocidib = compound: CN1CC[C@H](c2c(O)cc(O)c3c(=O)cc(-c4ccccc4Cl)oc23)[C@H](O)C1 [alvocidib]
Outline: as §1

WDR46, A0A0G2JJL1
log2 fold change (saracatinib): 0.065
log2 fold change (sotrastaurin): 0.052
log2 fold change (Tubastatin A): -0.095
log2 fold change [1]: 0.007
log2 fold change (defactinib): 0.408
log2 fold change (rucaparib): 0.293
log2 fold change [2]: 0.119
log2 fold change (encorafenib): 0.044
log2 fold change [3]: -0.138

UBE3B (UniProt Q7Z3V4)
Sequence of UniProt Q7Z3V4 (Q7Z3V4 whole entry, looked up): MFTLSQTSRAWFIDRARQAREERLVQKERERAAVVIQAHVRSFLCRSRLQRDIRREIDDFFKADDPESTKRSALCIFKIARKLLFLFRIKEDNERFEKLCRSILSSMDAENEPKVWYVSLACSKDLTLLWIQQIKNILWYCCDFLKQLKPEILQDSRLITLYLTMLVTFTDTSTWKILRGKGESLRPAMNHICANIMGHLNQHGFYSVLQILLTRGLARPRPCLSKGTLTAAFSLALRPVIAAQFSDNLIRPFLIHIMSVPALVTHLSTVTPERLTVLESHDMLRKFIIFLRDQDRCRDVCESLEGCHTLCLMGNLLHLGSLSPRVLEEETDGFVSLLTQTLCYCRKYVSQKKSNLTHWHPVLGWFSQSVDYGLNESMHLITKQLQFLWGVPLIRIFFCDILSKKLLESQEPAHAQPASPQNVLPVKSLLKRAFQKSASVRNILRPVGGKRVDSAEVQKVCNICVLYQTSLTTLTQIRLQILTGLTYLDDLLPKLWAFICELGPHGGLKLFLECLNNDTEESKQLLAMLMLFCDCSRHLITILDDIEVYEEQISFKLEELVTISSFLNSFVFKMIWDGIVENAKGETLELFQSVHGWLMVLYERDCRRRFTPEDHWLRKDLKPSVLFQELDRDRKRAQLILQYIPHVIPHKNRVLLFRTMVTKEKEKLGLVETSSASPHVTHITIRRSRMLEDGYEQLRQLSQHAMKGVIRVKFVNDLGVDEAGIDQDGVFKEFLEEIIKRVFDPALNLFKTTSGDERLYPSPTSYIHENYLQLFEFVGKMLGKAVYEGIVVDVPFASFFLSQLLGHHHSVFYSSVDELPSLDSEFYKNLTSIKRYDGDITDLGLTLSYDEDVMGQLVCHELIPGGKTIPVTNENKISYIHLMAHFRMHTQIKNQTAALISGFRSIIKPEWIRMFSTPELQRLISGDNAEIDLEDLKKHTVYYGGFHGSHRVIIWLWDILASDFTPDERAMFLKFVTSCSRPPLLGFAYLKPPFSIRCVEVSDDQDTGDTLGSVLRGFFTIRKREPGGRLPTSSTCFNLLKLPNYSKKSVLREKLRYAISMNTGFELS
log2 fold change (saracatinib): -0.028
log2 fold change (sotrastaurin): 0.005
log2 fold change (alvocidib): 0.122
log2 fold change (Tubastatin A): 0.128
log2 fold change [2]: -0.032

WARS1 (UniProt G3V5U1)
log2 fold change (sotrastaurin): 0.315
log2 fold change (rucaparib): 0.228
log2 fold change (encorafenib): -0.451

UBAP2L (UniProt F8W726)
log2 fold change (Tubastatin A): -0.039
log2 fold change [1]: -0.05
log2 fold change (rucaparib): -0.006
log2 fold change (encorafenib): -0.021

TRIM4 (UniProt Q9C037)
Sequence of UniProt Q9C037 (Q9C037 whole entry, looked up): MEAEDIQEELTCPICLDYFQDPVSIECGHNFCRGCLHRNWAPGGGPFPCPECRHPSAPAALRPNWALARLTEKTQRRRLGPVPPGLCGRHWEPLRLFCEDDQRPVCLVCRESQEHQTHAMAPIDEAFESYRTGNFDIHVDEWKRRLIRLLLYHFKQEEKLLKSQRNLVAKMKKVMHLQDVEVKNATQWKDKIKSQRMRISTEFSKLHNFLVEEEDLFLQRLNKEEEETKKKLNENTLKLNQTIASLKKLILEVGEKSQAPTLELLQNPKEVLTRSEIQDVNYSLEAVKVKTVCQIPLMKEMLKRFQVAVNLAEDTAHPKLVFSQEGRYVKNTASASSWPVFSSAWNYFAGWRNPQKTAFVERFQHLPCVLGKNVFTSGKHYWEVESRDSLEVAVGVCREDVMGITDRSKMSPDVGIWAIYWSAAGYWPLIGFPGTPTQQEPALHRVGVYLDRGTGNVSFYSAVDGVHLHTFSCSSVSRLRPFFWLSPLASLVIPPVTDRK
log2 fold change (sotrastaurin): 0.024
log2 fold change (alvocidib): -0.029
log2 fold change (Tubastatin A): 0.097
log2 fold change [1]: 0.439 (active)
log2 fold change (defactinib): -0.029
log2 fold change (rucaparib): 0.031
log2 fold change (encorafenib): 0.04
log2 fold change [3]: -0.108

TMEM179B (UniProt Q7Z7N9)
Sequence of UniProt Q7Z7N9 (Q7Z7N9 whole entry, looked up): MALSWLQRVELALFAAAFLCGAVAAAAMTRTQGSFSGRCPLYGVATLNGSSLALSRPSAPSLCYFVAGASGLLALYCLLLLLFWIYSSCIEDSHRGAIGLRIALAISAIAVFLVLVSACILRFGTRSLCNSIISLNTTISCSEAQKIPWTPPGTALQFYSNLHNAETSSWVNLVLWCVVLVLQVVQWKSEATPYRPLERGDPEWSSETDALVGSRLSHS
log2 fold change (sotrastaurin): 0.151
log2 fold change (alvocidib): 0.097
log2 fold change (Tubastatin A): 0.036
log2 fold change [1]: 0.044
log2 fold change (rucaparib): 0.026
log2 fold change (encorafenib): -0.015

XAB2 (UniProt Q9HCS7)
log2 fold change (saracatinib): 0.052
log2 fold change [2]: 0.073

TMEM184C (UniProt Q9NVA4)
log2 fold change (saracatinib): 0.022
log2 fold change (sotrastaurin): 0.139
log2 fold change (alvocidib): -0.123
log2 fold change (Tubastatin A): 0.022
log2 fold change (defactinib): -0.049
log2 fold change (rucaparib): 0.028
log2 fold change [2]: -0.182
log2 fold change (encorafenib): 0.051
log2 fold change [3]: 0.118

VDAC1 (UniProt C9JI87)
log2 fold change (saracatinib): -0.027
log2 fold change (sotrastaurin): 0.034
log2 fold change (alvocidib): 0.201
log2 fold change [1]: -0.135
log2 fold change (rucaparib): -0.247
log2 fold change [2]: -0.189
log2 fold change (encorafenib): -0.087

TTC26
log2 fold change (Tubastatin A): -0.033
log2 fold change (defactinib): 0.265
log2 fold change [3]: 0.144

WDR4 isoform 3 (UniProt P57081)
log2 fold change (sotrastaurin): 0.098

TRIQK (UniProt Q629K1)
Sequence of UniProt Q629K1 (Q629K1 whole entry, looked up): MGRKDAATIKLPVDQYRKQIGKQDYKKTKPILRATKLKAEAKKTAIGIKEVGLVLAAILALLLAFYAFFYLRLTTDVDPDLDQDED
log2 fold change (saracatinib): -0.014
log2 fold change (sotrastaurin): -0.112
log2 fold change (alvocidib): 0.011
log2 fold change (Tubastatin A): -0.094
log2 fold change [2]: -0.045

VWA3B isoform 6 (UniProt Q502W6)
log2 fold change (saracatinib): 0.042
log2 fold change (alvocidib): 0.079
log2 fold change (Tubastatin A): -0.018
log2 fold change [1]: 0.017
log2 fold change (defactinib): 0.039
log2 fold change (rucaparib): -0.448
log2 fold change [2]: -0.076
log2 fold change (encorafenib): 0.095
log2 fold change [3]: -0.04

WARS1 (UniProt G3V277)
log2 fold change (sotrastaurin): 0.021
log2 fold change (Tubastatin A): 0.005
log2 fold change [1]: -0.052
log2 fold change (defactinib): 0
log2 fold change [3]: 0.14

TMEM104 (UniProt Q8NE00)
log2 fold change (saracatinib): -0.024
log2 fold change (alvocidib): -0.013
log2 fold change [1]: -0.007
log2 fold change (rucaparib): 0.06
log2 fold change [2]: -0.122
log2 fold change (encorafenib): 0.056

WARS1 (UniProt G3V3P2)
log2 fold change (sotrastaurin): 0.336

U2AF1L5 (UniProt P0DN76)
log2 fold change (saracatinib): -0.013
log2 fold change (Tubastatin A): 0.072
log2 fold change [1]: 0.084
log2 fold change (defactinib): -0.409
log2 fold change (rucaparib): 0.236
log2 fold change [2]: -0.023
log2 fold change (encorafenib): 0.23
log2 fold change [3]: 0.107

TRABD (UniProt Q9H4I3)
log2 fold change (sotrastaurin): 0.003
log2 fold change (alvocidib): -0.151
log2 fold change (Tubastatin A): 0.06
log2 fold change [1]: 0.131
log2 fold change (defactinib): -0.096
log2 fold change (rucaparib): 0.073
log2 fold change (encorafenib): -0.01
log2 fold change [3]: -0.033

TUBA4A (UniProt C9JJQ8)
log2 fold change (saracatinib): -0.148
log2 fold change (sotrastaurin): -0.084
log2 fold change (alvocidib): -0.191
log2 fold change (Tubastatin A): 0.147
log2 fold change (defactinib): -0.215
log2 fold change (rucaparib): 0.186
log2 fold change [2]: 0.131
log2 fold change (encorafenib): 0.078
log2 fold change [3]: -0.055

UCHL5 isoform 3 (UniProt Q9Y5K5)
Sequence of UniProt Q9Y5K5 (Q9Y5K5 whole entry, looked up): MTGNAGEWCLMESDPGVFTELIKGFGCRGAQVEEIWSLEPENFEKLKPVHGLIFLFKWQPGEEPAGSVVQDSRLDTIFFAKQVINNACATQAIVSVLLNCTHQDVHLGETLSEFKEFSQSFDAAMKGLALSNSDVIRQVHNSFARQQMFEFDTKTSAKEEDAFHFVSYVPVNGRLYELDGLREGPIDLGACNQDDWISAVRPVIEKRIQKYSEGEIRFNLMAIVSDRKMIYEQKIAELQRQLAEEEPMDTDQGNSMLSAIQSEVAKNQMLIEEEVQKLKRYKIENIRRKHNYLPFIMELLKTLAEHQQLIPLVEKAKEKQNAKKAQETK
log2 fold change (sotrastaurin): -0.292
log2 fold change (alvocidib): -0.156
log2 fold change (Tubastatin A): -0.035
log2 fold change [1]: 0.136
log2 fold change (defactinib): 0.03
log2 fold change (rucaparib): -0.08
log2 fold change (encorafenib): 0.241
log2 fold change [3]: -0.254

TRPT1 isoform 4 (UniProt Q86TN4)
log2 fold change (sotrastaurin): -0.208
log2 fold change [1]: -0.069
log2 fold change (rucaparib): 0.101
log2 fold change (encorafenib): 0.036

TMEM268 isoform 3 (UniProt Q5VZI3)
Sequence of UniProt Q5VZI3 (Q5VZI3 whole entry, looked up): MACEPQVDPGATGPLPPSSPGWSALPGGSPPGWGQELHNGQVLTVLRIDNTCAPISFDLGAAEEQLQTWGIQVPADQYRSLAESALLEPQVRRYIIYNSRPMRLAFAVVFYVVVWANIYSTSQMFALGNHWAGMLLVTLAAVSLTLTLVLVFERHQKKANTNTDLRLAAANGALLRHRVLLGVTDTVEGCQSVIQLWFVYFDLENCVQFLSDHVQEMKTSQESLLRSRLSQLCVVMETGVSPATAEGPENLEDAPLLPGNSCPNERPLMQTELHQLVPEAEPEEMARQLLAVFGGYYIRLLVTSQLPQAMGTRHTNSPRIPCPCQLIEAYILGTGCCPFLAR
log2 fold change (saracatinib): 0.033
log2 fold change (sotrastaurin): -0.103
log2 fold change (alvocidib): 0.069
log2 fold change (Tubastatin A): 0.131
log2 fold change [1]: -0.017
log2 fold change (rucaparib): -0.021
log2 fold change [2]: 0.046
log2 fold change (encorafenib): -0.19

WARS1 (UniProt G3V227)
log2 fold change (saracatinib): 0.003
log2 fold change (alvocidib): -0.065
log2 fold change (Tubastatin A): -0.053
log2 fold change (defactinib): -0.001
log2 fold change [2]: 0.021
log2 fold change [3]: 0.3

UBXN8 (UniProt O00124)
log2 fold change (saracatinib): -0.054
log2 fold change (sotrastaurin): 0.027
log2 fold change (alvocidib): 0.102
log2 fold change (Tubastatin A): -0.144
log2 fold change (defactinib): 0.065
log2 fold change (rucaparib): -0.568 (active)
log2 fold change [2]: -0.112
log2 fold change (encorafenib): 0.094
log2 fold change [3]: -0.095

TXNRD1 isoform 7 (UniProt Q16881)
log2 fold change (saracatinib): -0.202
log2 fold change (sotrastaurin): 0.019
log2 fold change [1]: -0.364
log2 fold change (defactinib): -0.194
log2 fold change (rucaparib): 0.263
log2 fold change [2]: 0.065
log2 fold change (encorafenib): -0.085
log2 fold change [3]: 0.062

TVP23C (UniProt Q96ET8)
Sequence of UniProt Q96ET8 (Q96ET8 whole entry, looked up): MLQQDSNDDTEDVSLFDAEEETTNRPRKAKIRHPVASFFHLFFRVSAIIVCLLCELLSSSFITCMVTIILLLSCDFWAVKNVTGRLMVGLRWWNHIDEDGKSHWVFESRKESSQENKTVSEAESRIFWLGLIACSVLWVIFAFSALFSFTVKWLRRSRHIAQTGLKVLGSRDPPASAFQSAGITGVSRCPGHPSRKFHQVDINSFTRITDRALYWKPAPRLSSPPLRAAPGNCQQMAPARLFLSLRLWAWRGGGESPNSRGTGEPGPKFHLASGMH
log2 fold change (saracatinib): 0.025
log2 fold change (alvocidib): -0.135
log2 fold change (Tubastatin A): 0
log2 fold change [1]: 0.042
log2 fold change (defactinib): 0.039
log2 fold change (rucaparib): -0.205
log2 fold change [2]: 0.015
log2 fold change (encorafenib): 0.129
log2 fold change [3]: 0.067

WDR75 (UniProt Q8IWA0)
Sequence of UniProt Q8IWA0 (Q8IWA0 whole entry, looked up): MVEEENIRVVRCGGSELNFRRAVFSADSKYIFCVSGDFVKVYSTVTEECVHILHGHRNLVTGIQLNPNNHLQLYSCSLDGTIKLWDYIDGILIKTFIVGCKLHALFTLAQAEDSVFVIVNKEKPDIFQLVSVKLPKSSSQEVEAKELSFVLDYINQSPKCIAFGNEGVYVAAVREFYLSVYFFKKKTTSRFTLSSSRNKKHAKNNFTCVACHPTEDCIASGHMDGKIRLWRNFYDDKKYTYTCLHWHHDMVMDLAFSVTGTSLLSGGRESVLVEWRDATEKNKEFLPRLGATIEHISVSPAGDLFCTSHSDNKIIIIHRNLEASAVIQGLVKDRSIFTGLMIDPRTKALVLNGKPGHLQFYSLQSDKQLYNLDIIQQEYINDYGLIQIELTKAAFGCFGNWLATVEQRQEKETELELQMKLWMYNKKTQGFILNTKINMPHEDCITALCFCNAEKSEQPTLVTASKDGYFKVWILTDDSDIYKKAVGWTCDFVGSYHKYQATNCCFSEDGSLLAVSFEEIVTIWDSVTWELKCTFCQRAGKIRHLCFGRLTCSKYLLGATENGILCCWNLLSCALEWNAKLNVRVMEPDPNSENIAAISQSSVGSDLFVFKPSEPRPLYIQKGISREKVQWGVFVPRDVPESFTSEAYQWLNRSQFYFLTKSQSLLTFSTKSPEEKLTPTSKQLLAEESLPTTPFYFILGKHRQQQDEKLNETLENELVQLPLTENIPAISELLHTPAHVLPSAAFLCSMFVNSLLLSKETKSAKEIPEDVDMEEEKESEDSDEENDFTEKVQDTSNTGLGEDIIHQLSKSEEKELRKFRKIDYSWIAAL
log2 fold change (saracatinib): -0.109
log2 fold change (alvocidib): 0.147
log2 fold change (Tubastatin A): 0.173
log2 fold change (defactinib): 0.144
log2 fold change [2]: 0.162
log2 fold change [3]: -0.197

TTC33 (UniProt Q6PID6)
log2 fold change (saracatinib): -0.103
log2 fold change (sotrastaurin): 0.009
log2 fold change (alvocidib): 0.041
log2 fold change [1]: 0.012
log2 fold change (defactinib): 0.013
log2 fold change (rucaparib): -0.008
log2 fold change [2]: -0.152
log2 fold change (encorafenib): -0.014
log2 fold change [3]: 0.054

UBA52 (UniProt P62987)
log2 fold change (sotrastaurin): -0.029
log2 fold change (alvocidib): 0.339
log2 fold change (Tubastatin A): -0.004
log2 fold change [1]: -0.008
log2 fold change (defactinib): 0.221
log2 fold change (rucaparib): 0.421
log2 fold change (encorafenib): 0.152
log2 fold change [3]: 0.08

TMEM41A (UniProt Q96HV5)
log2 fold change (saracatinib): 0.03
log2 fold change (sotrastaurin): -0.057
log2 fold change (Tubastatin A): -0.068
log2 fold change [1]: 0.008
log2 fold change (defactinib): 0.003
log2 fold change (rucaparib): -0.009
log2 fold change [2]: -0.011
log2 fold change (encorafenib): 0.025
log2 fold change [3]: -0.012

TOM1L2 (UniProt Q6ZVM7)
log2 fold change (saracatinib): -0.02
log2 fold change (sotrastaurin): -0.091
log2 fold change (alvocidib): -0.357 (active)
log2 fold change [1]: -0.102
log2 fold change (defactinib): -0.072
log2 fold change [2]: -0.05
log2 fold change [3]: 0.058

UTP20 (UniProt O75691)
log2 fold change (Tubastatin A): -0.028
log2 fold change [1]: -0.051

TMEM9B (UniProt Q9NQ34)
Sequence of UniProt Q9NQ34 (Q9NQ34 whole entry, looked up): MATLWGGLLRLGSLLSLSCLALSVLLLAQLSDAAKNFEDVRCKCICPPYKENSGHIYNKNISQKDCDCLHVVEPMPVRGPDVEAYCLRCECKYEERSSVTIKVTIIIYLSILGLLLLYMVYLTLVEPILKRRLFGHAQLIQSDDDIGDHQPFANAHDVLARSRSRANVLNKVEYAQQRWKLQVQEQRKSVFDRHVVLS
log2 fold change (sotrastaurin): 0.019
log2 fold change (alvocidib): 0.075
log2 fold change (Tubastatin A): -0.033
log2 fold change [1]: -0.029
log2 fold change (defactinib): -0.029
log2 fold change (rucaparib): -0.02
log2 fold change (encorafenib): 0.063
log2 fold change [3]: -0.001

TSC2 (UniProt P49815)
log2 fold change (sotrastaurin): -0.085
log2 fold change (alvocidib): -0.134
log2 fold change (Tubastatin A): 0.437
log2 fold change [1]: -0.603
log2 fold change (rucaparib): -0.097
log2 fold change (encorafenib): 0.042

TOM1 (UniProt O60784)
Sequence of UniProt O60784 (O60784 whole entry, looked up): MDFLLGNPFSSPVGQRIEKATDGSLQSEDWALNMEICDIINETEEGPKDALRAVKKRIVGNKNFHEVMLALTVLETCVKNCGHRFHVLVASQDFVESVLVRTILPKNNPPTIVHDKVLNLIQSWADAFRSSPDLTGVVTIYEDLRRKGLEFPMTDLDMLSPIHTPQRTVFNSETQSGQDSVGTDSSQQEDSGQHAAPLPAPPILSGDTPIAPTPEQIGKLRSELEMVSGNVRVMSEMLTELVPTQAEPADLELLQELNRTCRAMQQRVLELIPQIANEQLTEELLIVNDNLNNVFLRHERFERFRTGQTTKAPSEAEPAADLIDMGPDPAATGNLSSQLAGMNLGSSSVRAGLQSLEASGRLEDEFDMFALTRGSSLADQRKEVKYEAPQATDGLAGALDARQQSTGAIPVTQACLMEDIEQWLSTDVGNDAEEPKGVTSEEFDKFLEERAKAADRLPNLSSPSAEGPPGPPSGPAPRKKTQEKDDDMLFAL
log2 fold change (sotrastaurin): -0.033
log2 fold change (Tubastatin A): 0.002
log2 fold change [1]: -0.113

USP48 (UniProt Q86UV5)
log2 fold change (sotrastaurin): -0.123
log2 fold change [1]: -0.045
log2 fold change (rucaparib): -0.102
log2 fold change (encorafenib): 0.318

XRCC1 (UniProt P18887)
Sequence of UniProt P18887 (P18887 whole entry, looked up): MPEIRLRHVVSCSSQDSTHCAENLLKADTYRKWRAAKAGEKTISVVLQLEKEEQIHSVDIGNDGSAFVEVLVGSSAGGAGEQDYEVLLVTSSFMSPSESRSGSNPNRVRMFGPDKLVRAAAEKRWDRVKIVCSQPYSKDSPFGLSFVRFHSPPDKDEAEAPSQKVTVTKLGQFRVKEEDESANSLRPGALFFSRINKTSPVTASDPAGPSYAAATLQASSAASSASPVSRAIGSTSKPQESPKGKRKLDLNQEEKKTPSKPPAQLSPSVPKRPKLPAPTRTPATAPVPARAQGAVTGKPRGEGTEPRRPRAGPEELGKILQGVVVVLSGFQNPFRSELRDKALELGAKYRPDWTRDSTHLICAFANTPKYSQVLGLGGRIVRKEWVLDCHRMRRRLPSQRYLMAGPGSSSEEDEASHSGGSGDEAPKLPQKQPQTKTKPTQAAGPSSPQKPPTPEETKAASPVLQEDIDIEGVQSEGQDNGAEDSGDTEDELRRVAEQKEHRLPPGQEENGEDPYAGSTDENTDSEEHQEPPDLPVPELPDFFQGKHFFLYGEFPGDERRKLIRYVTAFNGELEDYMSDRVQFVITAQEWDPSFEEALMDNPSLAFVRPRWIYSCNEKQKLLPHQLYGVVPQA
log2 fold change (saracatinib): 0.008
log2 fold change (sotrastaurin): -0.264
log2 fold change (alvocidib): -0.029
log2 fold change (Tubastatin A): 0.055
log2 fold change [1]: 0.05
log2 fold change [2]: 0.148
